Data on 40 compounds can be found in PubChem BioAssay (NCATS).

SMILES strings stand for the structures. Inconclusive results are not listed. Where a call stands in place of a potency, no number is given. Calls of active or inactive are those of the source. The call rests on the fitted dose curve; in most records, active means well fitted inhibition curve with a large enough effect; inconclusive means small, poorly fitted or top-dose-only effect; inactive means flat fitted curve, though single readings scatter.
Potency means the concentration at half of the fitted maximal effect.

In the assay the target is Phospholipid hydroperoxide glutathione peroxidase GPX4 (Homo sapiens) (UniProt P36969). Kind of assay: Primary qHTS Assay for Inhibitors of Recombinant Selenoprotein Glutathione Peroxidase 4 (GPX4) (AID 1845192). Further: nearly all actives have a fitted effect of over 65% in size. The conditions noted are these: recombinant GPX4, GR-coupled NADPH fluorescence, 15 min; series mostly up to 50 µM. An excerpt: Assay Provider: Elias S.J. Arner MD PhD.
Chain of Phospholipid hydroperoxide glutathione peroxidase GPX4 (Homo sapiens) (P36969 whole entry, looked up): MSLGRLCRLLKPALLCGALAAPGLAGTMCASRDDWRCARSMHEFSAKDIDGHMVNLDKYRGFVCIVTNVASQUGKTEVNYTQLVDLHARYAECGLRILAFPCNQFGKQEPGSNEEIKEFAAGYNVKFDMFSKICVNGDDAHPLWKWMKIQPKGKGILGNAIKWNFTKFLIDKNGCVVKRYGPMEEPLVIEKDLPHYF
Department of Medical Biochemistry and Biophysics
Karolinska Institutet, Solna, Stockholm, Sweden
Selenoprotein glutathione peroxidases (GPX), like the ubiquitously expressed GPX1 and the ferroptosis modulator GPX4, enact their antioxidant activities by reducing hydroperoxides using glutathione. […] GPX1 and GPX4 inhibitors have thus shown promise as anti-cancer agents. Existing inhibitors are often promiscuous, or modulate GPX activity only indirectly, so novel direct inhibitors identified through screening against GPX1 and GPX4 could be valuable. Here, we developed optimized glutathione reductase (GR)-coupled GPX assays for the biochemical high-throughput screen (HTS) of almost 12,000 compounds with known mechanisms of action. Initial hits were triaged using a GR counter-screen, assessed for isoform specificity using a separate GPX2 assay, and were assessed for general selenocysteine-targeting activity using a thioredoxin reductase (TXNRD1) assay. With this suite of assays, we identified novel GPX1/GPX2- and GPX4-specific inhibitors and can here present a validated pipeline for future discovery research for selenoprotein-targeting agents.
SEQUENCE No. (e.g., 1, 2, 3, etc.); […] (e.g., Cells, Incubation, Reagent, etc.); VALUE; DESCRIPTION.
1; Reagent 1; 3 uL; 333.33 nM GPx4 enzyme or no enzyme control in 1536-well, black, solid Greiner assay plate.
2; Compound; 25 nL; Kalypsis pin tool (Wako USA) equipped with a 1536-well pin head.
3; Incubation; 30 min; room temperature.
4; Reagent 2; 1 uL; 500 nM GR, 5 mM GSH, 2.5 mM NADPH solution
5; Reagent 3; 1 uL; 2.5 mM CHP in 50% EtOH.
6; Detection; Fluorescence; ViewLux microplate reader, excitation 340 nm and emission 450 nm.
7; Incubation; 15 min; room temperature.
8; Detection; Fluorescence; ViewLux microplate reader, excitation 340 nm and emission 450 nm.
NOTES (numbers refer to Sequence numbers above)
1. 3 µL of 333.33 nM GPX4 and 0.016% BSA in assay buffer (50 mM Tris-HCl, 2 mM EDTA (pH 7.5), 150 mM NaCl) was added to columns 3-48 of 1536-well plates using a BioRAPTR Flying Reagent Dispenser (Let's Go Robotics (LGR), Carlsbad, CA). A no-enzyme control (0.01% BSA in TES assay buffer) was added to columns 1-2.
2. 25 nL, library and DMSO controls were added to each well with a pin tool (Kalypsys).
3. The assay plates were incubated for 30 minutes at room temperature.
4. 1 µL of master mix (500 nM glutathione reductase (GR), 5 mM reduced glutathione (GSH), 2.5 mM NADPH in assay buffer) was added.
5. 1 µL of cumene hydroperoxide (CHP) ([2.5 mM] in 50% EtOH) was then added within 5 minutes to initiate the reaction. Final concentrations were: 200 nM GPX4, 1 mM GSH, 0.5 mM CHP, 0.5 mM NADPH, 100 nM GR, 0.01% BSA.
6. Initial fluorescence readout (t=0) at 340/450 nm was measured using a ViewLux multimodal detector (PerkinElmer, Waltham, MA).
8. Endpoint fluorescence readout (t=15) at 340/450 nm was measured 15 min after room temperature incubation.
For `Nc1ccc(C(=O)NCC(=O)O)cc1`, the Potency result was “inactive”.
Regarding `O=C(Nc1cccc(C2=NCCN2)c1)Nc1cccc(C2=NCCN2)c1`, the Potency result is “inactive”.
`CCOc1ccc(NC(C)=O)cc1`: the Potency result was “inactive”.
For `CCOCCn1c(N2CCCN(C)CC2)nc2ccccc21`, the Potency entry is “inactive”.
`c1ccc(CC2=NCCN2)cc1`: the Potency result was “inactive”.
For the compound `CCCc1ncc(C[n+]2ccccc2C)c(N)n1`, the Potency entry was “inactive”.
With `C[N+]12CCC(CC1)C(OC(=O)C(O)(c1ccccc1)c1ccccc1)C2` (stereo not given), the Potency result was “inactive”.
For the compound `CCN1CCCC(OC(=O)C(c2ccccc2)c2ccccc2)C1` (stereo not given), the Potency entry was “inactive”.
To `C#C[C@]1(OC(C)=O)CC[C@H]2[C@@H]3CCC4=C/C(=N/O)CC[C@@H]4[C@H]3CC[C@@]21CC` belongs “inactive”; to `CC[C@]12CCCN3CCc4c(n(c5ccccc45)C(=O)C1)[C@@H]32`, “inactive”.
To `CCOc1ccccc1OCCN[C@H](C)Cc1ccc(OC)c(S(N)(=O)=O)c1` belongs “inactive”.
`CCCCCCCCCCC[C@@H](C[C@@H]1OC(=O)[C@H]1CCCCCC)OC(=O)[C@H](CC(C)C)NC=O`: the Potency result was “inactive”.
Regarding `CC(=O)Nc1ccc(OC(=O)c2ccccc2OC(C)=O)cc1`, the Potency result was “inactive”.
For the compound `CCN(CC)CCOC(=O)C1(c2ccccc2)CCCC1`, the Potency entry is “inactive”.
For the compound `CN(Cc1ccc(C(C)(C)C)cc1)Cc1cccc2ccccc12`, the Potency result is “inactive”.
Regarding `CC(=O)O[C@]1(C(C)=O)CC[C@H]2[C@@H]3C=C(C)C4=CC(=O)CC[C@]4(C)[C@H]3CC[C@@]21C`, the Potency result is “inactive”.
For the compound `Cc1cc(NS(=O)(=O)c2ccc(N)cc2)nc(C)n1`, the Potency entry was “inactive”.
Regarding `CCCN(CCC)S(=O)(=O)c1ccc(C(=O)O)cc1`, the Potency result was “inactive”.
For `Cc1ccccc1OCC(O)CO` (stereo not given), the Potency result is “inactive”.
`CCCCN1C[C@H](O)[C@@H](O)[C@H](O)[C@H]1CO`: the Potency entry is “inactive”.
The same measure for `CC(O)Cn1cnc2c1c(=O)n(C)c(=O)n2C` (stereo not given): “inactive”.
With `O=S(=O)(O)c1ccc(O)cc1`, the Potency entry was “inactive”.
Consider `CCCCCCCCCCCCCC(=O)OC(C)C`, for which the Potency result is “inactive”.
For `Oc1c(Cl)cc(Cl)c(Cl)c1Cc1c(O)c(Cl)cc(Cl)c1Cl`, the Potency is 25.5 µM (active).
Regarding `CC(=C(CCOC(=O)C(C)C)SSC(CCOC(=O)C(C)C)=C(C)N(C=O)Cc1cnc(C)nc1N)N(C=O)Cc1cnc(C)nc1N`, the Potency result is “inactive”.
With `CCN(CC)CCOC(=O)C(Cc1cccc2ccccc12)CC1CCCO1` (stereo not given), the Potency result was “inactive”.
The same measure for `CCC1Nc2cc(Cl)c(S(N)(=O)=O)cc2S(=O)(=O)N1` (stereo not given): “inactive”.
Consider `C[N+]1(CC2COC(c3ccccc3)(C3CCCCC3)O2)CCCCC1` (stereo not given), for which the Potency result was “inactive”.
For `C=CCN1CCc2nc(N)sc2CC1`, the Potency result is “inactive”.
The same measure for `CCCCCCCCCCCCOCCOCCOCCOCCOCCOCCOCCOCCOCCO`: “inactive”; for `CN1CCc2cccc3c2[C@H]1Cc1ccc(O)c(O)c1-3`: “inactive”.
`N#C/C(=C1\SCC(c2ccccc2Cl)S1)n1ccnc1` (stereo not given): the Potency result was “inactive”.
Turning to `O=C(Nc1ccc([N+](=O)[O-])cc1)Nc1ccc([N+](=O)[O-])cc1`, the Potency entry is “inactive”.
The same measure for `C#C[C@]1(O)CC[C@H]2[C@@H]3CCC4=CC(=O)CC[C@@H]4[C@H]3CC[C@@]21CC`: “inactive”; for `CNCCc1ccccn1`: “inactive”; for `Clc1cccc(C(c2ccc3nc[nH]c3c2)n2ccnc2)c1` (stereo not given): “inactive”.
For the compound `CNCCCCOc1ccccc1Cc1ccccc1`, the Potency result is “inactive”.
Regarding `CCCCC(CC)COC(=O)c1ccc(N(C)C)cc1` (stereo not given), the Potency result is “inactive”.
To `C[C@H]1O[C@@H](O[C@H]2CC[C@@]3(C)[C@H](CC[C@@H]4[C@@H]3C[C@@H](O)[C@]3(C)[C@@H](C5=CC(=O)OC5)CC[C@]43O)C2)C[C@H](O)[C@@H]1O[C@H]1C[C@H](O)[C@H](O[C@H]2C[C@H](O)[C@H](O[C@@H]3O[C@H](CO)[C@@H](O)[C@H](O)[C@H]3O)[C@@H](C)O2)[C@@H](C)O1` belongs “inactive”; to `CC[N+](C)(CC)CCOC(=O)C(O)(c1ccccc1)C1CCCCC1` (stereo not given), “inactive”.
